In ChEMBL document CHEMBL4513216, “Probing the Open Global Health Chemical Diversity Library for Multistage-Active Starting Points for Next-Generation Antimalarials” (ACS Infect Dis, 2020):
Out of some 69,000 compounds screened, about 8,600 (12%) showed an effect of 50% or more. What follows is part of a selection rich in strong results, with near analogues and random picks from the rest.

Tested on: Plasmodium berghei
Experiment: Screen against P. berghei liver stage (PbLuc), transformed with Luciferase, at 10uM
Format: functional, HepG2
Conditions: tested at 10 uM

Row | Compound | INHIBITION
1 | CN(C)CC(=O)N1CCc2sc(C(=O)NCC3CC3)cc21 | -17.1%
2 | COCCN1CCC12CCN(C(=O)c1ccsc1)CC2 | -20.8%
3 | Cc1cc(NC(=O)NCc2cccnc2OC(C)C)no1 | 31.2%
4 | Cn1cccc1C(=O)N1CCC(O)(CN2CCc3ccccc3C2)C1 (centres undefined) | 20.4%
5 | Cc1nc(NC(=O)C(C)N(C)Cc2ccc3c(c2)OCO3)sc1C (centres undefined) | 46.3%
6 | CC(C)CC(=O)Nc1ccc2c(c1)ncn2CC(=O)NCCN(C)C | 32.4%
7 | NC(=O)C1CCCN1C(=O)c1cccc2c1OCO2 (centres undefined) | -27.3%
8 | CC(C)N(Cc1ccc(C(=O)O)o1)C(C)C | 69.6%
9 | CCN1CC(CN(C)Cc2nc(-c3cccc(Cl)c3)oc2C)CC1=O (centres undefined) | 29.8%
10 | O=C(O)[C@H]1C[C@@H](C(=O)NCc2ccncc2)CN(Cc2ccccc2)C1 | 17.2%
11 | c1cnc(-c2nn3c(CN4CCCCCC4)nnc3s2)cn1 | 21.7%
12 | O=C(NCCc1ccccc1)N1CCCCC1C1OCCO1 (centres undefined) | 25.7%
13 | c1ccc(OCCNc2ncnc3sc4c(c23)CCNC4)cc1 | 92.1%
14 | Cc1ccc(C(=O)N(Cc2cccc(F)c2)C2CC2)c(=O)[nH]1 | -30.7%
15 | CC(C)c1nc(CN(C)Cc2ccc(O)c(Cl)c2)cs1 | 17.1%
16 | O=C(c1ccc2nncn2c1)N1CCCC(n2ccnc2)C1 (centres undefined) | 16.9%
17 | CC(=O)N1CC2(CCN(C(=O)N(C)C)CC2)c2cc(C)ccc21 | 37.8%
18 | OC(COCc1ccccc1)CSc1nnc2ccccn12 (centres undefined) | 42.6%
19 | COCCN1CCN(CC2CCCCO2)CC1 (centres undefined) | 51.7%
20 | CCC(CNC(=O)CCn1cncn1)N1CCc2ccccc2C1 (centres undefined) | -19.5%
21 | Cc1cnn(CCNCC(O)COc2c(Cl)cccc2Cl)c1 (centres undefined) | -32%
22 | c1ccc(-c2noc(CN3CCC(c4ccn[nH]4)CC3)n2)cc1 | 35.1%
23 | O=C(Nc1cccnc1)NC1CCN(c2ccccc2OC(F)F)C1 (centres undefined) | 56.6%
24 | CC(=O)N1CCC(c2nc3ccc(C)cn3n2)CC1 | 1.7%
25 | Cc1cccc(NC(=O)c2cccc(OCc3nnnn3C)c2)n1 | 60%
26 | CN1CCN(C(=O)Cc2ccsc2)Cc2cccnc21 | 64.9%

Row | Compound | INHIBITION
27 | COc1cccc2c1ccn2CCNC(=O)C1CCC1 | -46.8%
28 | CC(C)CCN1Cc2c(C(=O)N3CCCC3)nn(C)c2C1 | 60%
29 | Cc1cnn(C2CCCN(C(=O)CCc3ccncc3)C2)c1 (centres undefined) | 26.4%
30 | Clc1cc(N2CCN3CCCCC3C2)nc2[nH]ccc12 (centres undefined) | 72.2%
31 | Cc1nc(N(C)C)ncc1C(=O)NCCCn1nccc1C1CC1 | 27.5%
32 | CCc1ccc(CCNc2ncnc3c2CCN(C(=O)C2CC2)C3)cc1 | 71.1%
33 | COCCCNC(=O)CN(C)Cc1ccc(F)cc1Cl | -102%
34 | Cc1cc(CN2CC[C@H]3[C@H]2CCN3CC(=O)N(C)C)oc1C | 38.3%
35 | CN(C)C(=O)c1cccc(Nc2cnn(C)c2)c1 | 33.5%
36 | CN1CCN(C(=O)c2cc(NC(=O)c3ccccc3)n(C)n2)CC1 | 46.6%
37 | COCC1COCCC12CCN(C(=O)CC1Cc3ccccc3C1)CC2 (centres undefined) | 23.6%
38 | COCCC(=O)N1CCC(c2cc3ncc(C)nc3[nH]2)CC1 | 15.9%
39 | O=C(c1cnc(NCC2CCCO2)c(Cl)c1)N1CCCCC1 (centres undefined) | 32.2%
40 | NC(=O)CS(=O)(=O)Cc1csc(-c2ccccc2)n1 | 46.6%
41 | Cc1ncc(C(=O)N2CCCC(C(=O)CCc3ccccc3)C2)s1 (centres undefined) | 16.3%
42 | N[C@@H]1CC[C@H](C(=O)NCCc2nc(-c3ccccc3)cs2)C1 | -9.2%
43 | CCN1CCC(CC(=O)NC[C@H]2CCc3ccccc3O2)CC1 | 39.9%
44 | Cc1ccccc1CN(Cc1ccncc1)CC(C)C | 21.5%
45 | OCc1cc2ccccc2nc1NCC1CC1 | 59.1%
46 | COc1c(C2CCCN2CC(=O)NCc2ccccn2)c(C)nn1C (centres undefined) | 19.6%
47 | CC(C)CCN1C2(CCN(C(=O)C3(C)CC3)C2)c2ccccc2S1(=O)=O (centres undefined) | 6.55%
48 | Cc1ncsc1C(=O)NCCn1nc(C2CCNC2)c2cccnc21 (centres undefined) | 38.7%
49 | CC(O)CNC(=O)Nc1ccc(Br)cc1Br (centres undefined) | 29.1%
50 | OC(c1ccccn1)C1CCN(Cc2cc3n(n2)CCCNC3)CC1 (centres undefined) | 51.2%
51 | CCCN1CCN(Cc2cccc(OCC(N)=O)c2)[C@H]2CS(=O)(=O)C[C@H]21 | 36.8%
52 | CN(CCCOc1ccccc1Cl)C(=O)CN1CCNC1=O | 17%

Row | Compound | INHIBITION
53 | Cc1cccnc1NC(=O)NCc1cccnc1OC(C)C | 19.4%
54 | CC(NCCCN1CCCC1=O)c1cc(Br)ccc1O (centres undefined) | -1.3%
55 | Cc1cccc(C(=O)N2CCC3(CC(C(=O)N(C)C(C)C)=NO3)C2)c1 (centres undefined) | 6.72%
56 | COCC(=O)Nc1ccc(Sc2nncn2C)c(Cl)c1 | 31.7%
57 | CC(C)N(C(=O)c1ccccc1-c1nc2c([nH]1)CCNC2)C(C)C | 54.5%
58 | CC(=O)N1C[C@@H]2CN(S(=O)(=O)C3CC3)CCO[C@@H]2C1 | 6.79%
59 | CN(C)CC(=O)N1Cc2cc(-c3cc[nH]n3)ccc2C1c1cnco1 (centres undefined) | -19.8%
60 | O=S(=O)(c1cccs1)N1Cc2nc(COCC3CC3)oc2C1 | 30.3%
61 | c1cncc(CN2CCn3cc(CN4CCCCC4)nc3C2)c1 | 35.8%
62 | O=C(CCC1CCN(C2Cc3ccccc3C2)CC1)NCC1CCCO1 (centres undefined) | 25.8%
63 | O=C(Cn1ncc2ccccc21)Nc1ccnn1CC1CCOC1 (centres undefined) | 36.5%
64 | CC1(C)[C@@H]2CC=C(CN3CCCn4nc(CCC(=O)O)cc4C3)[C@H]1C2 | 59.1%
65 | COc1cc(N2C[C@@H]3COC[C@]3(COCc3ccccn3)C2)ncn1 | 68.4%
66 | Cc1cnc(C(=O)N2CCC3(CC2)CN(c2ccccn2)CCO3)cn1 | 56.7%
67 | Cc1noc(C)c1CNCC1COCc2c(-c3ccoc3)nnn2C1 (centres undefined) | -16.9%
68 | CCOC(=O)Cn1cnc2nc3n(c2c1=O)CCC3 | 81.2%
69 | O=C(c1ccsc1)N1CC[C@H]2C[C@@H](c3nnc(C4CC4)o3)O[C@@H]2C1 | -1.64%
70 | Fc1ccc(-c2noc([C@@H]3Cc4nc[nH]c4CN3)n2)cc1 | -9.26%
71 | Cc1nnc(CN(Cc2ccco2)Cc2cccc3c2OCO3)n1C | -16.4%
72 | Cn1cc(CN2CCC(c3[nH]ncc3S(C)(=O)=O)C2)cn1 (centres undefined) | 8.53%
73 | Cc1cc(NCCOCCS(C)(=O)=O)nc2ccccc12 | 46.6%
74 | CN(C)C(CNC(=O)NCCOc1ccccc1)c1ccco1 (centres undefined) | -90.7%
75 | CCN1CCc2[nH]cnc2C12CCN(C(=O)CCCn1cncn1)CC2 | 36.3%
76 | O=C(NCCS(=O)(=O)N1CCN(c2ncccn2)CC1)C1CCCC1 | -33.5%
77 | Cc1nc(NCCN2CCCC2=O)cc(C2CN(C)CCO2)n1 (centres undefined) | -17.9%
78 | Cc1cnc(C(=O)N2CCCn3c(nc(CN(C)C)cc3=O)C2)cn1 | -10.3%

Row | Compound | INHIBITION
79 | CN(C)c1ccc(C(=O)NCC2(O)CCOCC2)cc1 | -3.95%
80 | CCOc1ncccc1CNC(=O)NC1CCOc2ccccc21 (centres undefined) | 52.5%
81 | C=Cn1cc(CN2CCc3nc(-c4cccnc4)nc(O)c3C2)c(C)n1 | 1.5%
82 | CC(C)(C)N1CC(C(=O)N2CC(Oc3ccc(F)cc3)C2)CC1=O (centres undefined) | 18.5%
83 | CC(C)COCC1CN(Cc2ccsc2)Cc2ncn(C)c21 (centres undefined) | 16.4%
84 | Cc1ccc(CN(Cc2[nH]cnc2C)C2CC(C)(C)NC(C)(C)C2)o1 | 38.2%
85 | CC(C)(C)c1nc(CN2CCCC2Cn2cncn2)no1 (centres undefined) | -38%
86 | O=C(Cc1ccc(O)cc1)N1CCCC(O)(CN2CCOCC2)CC1 (centres undefined) | 30.4%
87 | OCCOc1ccc(NCc2cccc3[nH]ccc23)cn1 | 68.2%
88 | Cc1ccc(CC(=O)N2CC[C@@H]3NC(=O)CC[C@@H]32)cc1 | 58.5%
89 | CCOc1ccccc1CNS(=O)(=O)c1ccc2c(c1)CCCC(=O)N2 | 19.4%
90 | COc1ccc(C(C)N2CCC(CNC(C)=O)CC2)cc1Cl (centres undefined) | 70.3%
91 | Cc1ccc(C(=O)N2CCN(CCCSCC#N)CC2)cc1F | 5.41%
92 | CC1CCc2nc(O)c(C(=O)NCCc3cccs3)cc2C1 (centres undefined) | -111%
93 | CC(C)[C@H]1CN(C2Cc3ccccc3C2)C[C@@H]1NS(=O)(=O)N(C)C | 55%
94 | O=S(=O)(c1cccnc1)N1CCN(Cc2nc(-c3ccco3)cs2)CC1 | 33.4%
95 | Cn1cccc1C(=O)N1CCC2(CC1)CN(c1ccccc1)C(=O)CO2 | 33.4%
96 | CN(C)CC(=O)N1CCc2onc(Cn3cccn3)c2C1 | 33.4%
97 | Cc1nc(NCCc2noc(C3CCCO3)n2)c2sccc2n1 (centres undefined) | 82.2%
98 | COc1cccc(NC(=O)NCC(O)c2ccc(F)cc2F)c1 (centres undefined) | -3.7%
99 | CCN1Cc2cc(OC)ccc2N(CC(C)(C)O)CCC1=O | 17.7%
100 | c1ccc(-c2noc(CN3CCCC(Cn4cncn4)C3)n2)nc1 (centres undefined) | -23.8%
101 | Cc1cc(CN2CCCn3nc(CCC(=O)O)cc3C2)ccc1F | 60.2%
102 | COCCN1CCCn2cnc(CN(C)C(C)C)c2C1 | 21.7%
103 | Cc1cnc(C(=O)NCc2ccc3c(c2)CCCN3C)cn1 | 19.6%
104 | CC(C)c1nnc(CN2CCN(C(C)c3nc(C4CC4)no3)CC2)o1 (centres undefined) | 33.3%
